Measured values as given in ChEMBL document CHEMBL3988442, “University of Dundee, Small-Polar-MMV Screening Library” (2021).
The campaign covered roughly 69,000 compounds. About 420 (0.61%) showed an effect of 50% or more. Many of the other results were omitted from the sample, so strong results are more common in it than they were.

target: T1, Histidine--tRNA ligase (Leishmania infantum) (UniProt A4I591); test: Leishmania infantum Histidine tRNA synthetase (LdHisRS); assay type: functional; design: scale not given: in the data most compounds retested in dose-response had high values; details: 30 µM
T1 sequence (whole entry): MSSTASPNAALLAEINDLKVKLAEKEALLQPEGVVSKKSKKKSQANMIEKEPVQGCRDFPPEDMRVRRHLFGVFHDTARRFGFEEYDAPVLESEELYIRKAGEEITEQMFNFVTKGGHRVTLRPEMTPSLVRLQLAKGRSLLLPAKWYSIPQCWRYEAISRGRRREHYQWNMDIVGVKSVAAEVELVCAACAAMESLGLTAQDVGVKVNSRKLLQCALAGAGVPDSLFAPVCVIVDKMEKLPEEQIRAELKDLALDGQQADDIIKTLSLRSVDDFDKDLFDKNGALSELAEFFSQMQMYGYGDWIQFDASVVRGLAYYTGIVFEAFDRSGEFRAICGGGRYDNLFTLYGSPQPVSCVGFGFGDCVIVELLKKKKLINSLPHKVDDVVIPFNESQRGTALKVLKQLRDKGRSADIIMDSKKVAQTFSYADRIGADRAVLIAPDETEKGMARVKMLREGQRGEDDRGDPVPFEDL

Row | SMILES | Percent Effect
1 | CC(C)n1nc2c(cc1=O)CN(c1ncnc3ccccc13)CC2 | 18.9%
2 | Cc1ccc(-c2nc(CN3CCc4nn(C)c(=O)cc4C3)no2)cc1 | 52.4%
3 | CN1CCN(S(=O)(=O)c2ccc(Sc3nccn3C)nc2)CC1 | -3.37%
4 | CN(C)S(=O)(=O)N1C[C@@H]2CC[C@H](C1)N(CCC(=O)NCc1ccco1)C2 | 13.6%
5 | COc1ccc(CN2C[C@@H]3COC[C@@H](N4CCN(C)CC4)[C@@H]3C2)cc1 | 17%
6 | COCCN1CCO[C@H]2CN(Cc3cc[nH]n3)C[C@H]21 | 23.8%
7 | COCCNC(=O)[C@H]1CC[C@@H]2[C@@H](CCN2S(C)(=O)=O)O1 | 22.9%
8 | CCCn1cc(NC(=O)c2ccc(S(C)(=O)=O)cc2)ccc1=O | 94.6%
9 | CN(C)S(=O)(=O)N1CC[C@]2(O)CCN(CCCc3cccnc3)C[C@@H]2C1 | 18.4%
10 | CC(=O)N1CCCCC[C@@H]2[C@@H]1[C@H](c1cccc(F)c1)CN2CCC(N)=O | 13%
11 | Cc1nc(C(=O)N2CCN(C(=O)C3CCC3)[C@@H]3CS(=O)(=O)C[C@@H]32)cs1 | 2.67%
12 | CCN(CCN1CCOCC1)C(=O)c1cccnc1 | 5.71%
13 | CC(C)[C@H](NS(C)(=O)=O)C(=O)NCc1cc(-c2ccccc2)n[nH]1 | 17.1%
14 | CN(C)C(=O)NC[C@H]1OC[C@@H]2CCN(Cc3ccoc3)C[C@@H]21 | -1.89%
15 | CC(=O)N(Cc1noc(C)n1)C1CCN(Cc2ccc(C#N)cc2)C1 (stereo unspecified) | 17.1%
16 | Cc1cnc(N2C[C@@H]3[C@@H](C(=O)NCC(C)C)CCS(=O)(=O)[C@@H]3C2)nc1 | 12.3%
17 | CO[C@@H]1CC[C@H]2[C@H]1OCCN2Cc1ccc(F)c(F)c1 | 8.33%
18 | Cc1cc(N2CCC(C(=O)N(C)C)CC2)nc(-c2ccncc2)n1 | 17.1%
19 | CN(C)c1ncc(-c2c(-c3ccccc3)ncn2C(CO)C(=O)O)cn1 (stereo unspecified) | 72.8%
20 | O=C(c1ccco1)N1CC[C@@H]2O[C@@H](COCC3CCOCC3)CC[C@@H]21 | -0.84%
21 | COc1cc(CNCCn2cc(C)cn2)cc2c1OCCO2 | 9.17%
22 | COc1cccc(CN2CC(=O)N(c3ccccc3C)CC2C)c1OC (stereo unspecified) | 38.5%
23 | CCCc1ccc(CN2CCN(c3ncccn3)[C@@H]3CS(=O)(=O)C[C@@H]32)o1 | 13.2%
24 | c1cc2nccc(CC3CCCN(Cc4ncc[nH]4)CC3)c2cn1 (stereo unspecified) | 50%

Row | SMILES | Percent Effect
25 | CCn1nnc2c1C(COCCN(C)C)CN(Cc1ccco1)C2 (stereo unspecified) | 1.89%
26 | Cc1noc([C@@]23CCO[C@@H]2CCN(C(=O)CCC(C)C)C3)n1 | 5.56%
27 | CCCN1C[C@H]2CC[C@@H]1CN(c1nnc(C(C)C)s1)C2 | -42.9%
28 | CNC(=O)[C@@]12CCO[C@@H]1CCN(S(=O)(=O)c1ccc(C)cc1)C2 | -5%
29 | O=C(C1CCCC1)N1C[C@@H]2CCN(c3cccnc3)C[C@@H]2C1 | 14.7%
30 | Cc1noc(C)c1CNc1c(N2CCCC2)cccc1N1CCCC1 | 84%
31 | Cc1ccnc(N2C[C@@H]3CC[C@H](C2)N(CC2CCC2)C3=O)n1 | 34.4%
32 | O=C(c1ccc2[nH]ccc2c1)N1CCn2cnc(COCC3CC3)c2C1 | 61.2%
33 | NC(=O)c1ccc(N2CCCCC2)c(NC(=O)c2ccc(Br)cc2)c1 | 20.4%
34 | CCS(=O)(=O)N1CCO[C@H]2[C@H](OCC3CCCC3)CC[C@@H]21 | 20.8%
35 | Cc1nc(COC[C@@]23CCC[C@@H]2CN(Cc2nccs2)C3)cs1 | 15.8%
36 | CN1CCN(Cc2c(-c3ccco3)[nH]c3ncccc23)CC1 | 18.8%
37 | Cc1cccc(C(=O)N2C[C@@H]3CCN(c4cccnc4)C[C@@H]3C2)c1 | 6.57%
38 | O=C(NCCCC(=O)N1CCN(CC2CC2)c2ccccc21)C1CC1 | 11.8%
39 | CC(=O)N1CC[C@@]2(O)CCCC[C@H]2[C@@H]1c1ccccc1 | -75.8%
40 | C1CC(CN2C[C@@H]3C[C@@H](c4nnc(C5CC5)o4)O[C@@H]3C2)CCO1 | 11.1%
41 | CO[C@@H]1CC[C@H]2[C@H]1OCCN2C(=O)C1CCOCC1 | 23.1%
42 | O=C(NCc1cccs1)[C@H]1CC[C@@H]2[C@@H](CCN2Cc2ccoc2)O1 | 12.5%
43 | Cn1nc2c(cc1=O)CN(CC(=O)Nc1ccc(Cl)cn1)CC2 | 103%
44 | CN(C[C@@H]1CCC[C@@H]2CN(c3ncccn3)C[C@@H]21)C1CC1 | 23.3%
45 | CNc1cc2c(nn1)CCN(C(=O)c1coc(Br)c1)C2 | 52.2%
46 | CCCn1nc2c(cc1=O)CN(Cc1ccccn1)CC2 | 75.8%
47 | CC(C)N1CCN2C(=O)N(C3CCCCC3)C[C@H]2C1 | 18.9%
48 | CC(C)Oc1ncccc1CNC(=O)N1CCC1c1ccccc1 (stereo unspecified) | 16.8%

Row | SMILES | Percent Effect
49 | Cc1ccc(-c2nnc(CN3CCc4cnc(C)nc4C3)o2)cc1 | 40%
50 | CS(=O)(=O)N1CCCC(Cc2ccnc3ccncc23)CC1 (stereo unspecified) | 80.2%
51 | CN(c1cccnn1)[C@@H]1CC[C@@H]2CN(Cc3cccc(C(=O)O)c3)C[C@@H]21 | 5.63%
52 | CN(C)C(=O)CO[C@H]1CN(Cc2ccc3c(c2)OCO3)[C@@H]2COC[C@H]12 | 13.2%
53 | CC(=O)N1CCO[C@@H]2CN(S(=O)(=O)c3cccs3)CC[C@@H]2C1 | 5.66%
54 | O=C1[C@H]2CC[C@H](CN(Cc3ccccc3OC(F)F)C2)N1CC1CC1 | 28.9%
55 | O=C(NCc1cccnc1)[C@H]1C[C@@H]2CCN(c3ccncn3)C[C@H]2O1 | 15.3%
56 | CCn1nc(C)c(CN(CCOC)C(=O)c2cnc(C)nc2O)c1C | 20%
57 | CCCC(=O)Nc1ccc2c(c1)C1(CCOCC1)CN2CCOC | 35.1%
58 | CCCn1nc2c(cc1=O)CN(CCCS(N)(=O)=O)CC2 | 61.9%
59 | COc1cccn(CC(=O)N(C)CCCOc2c(C)cccc2C)c1=O | 110%
60 | Cc1nc(N)cc(N2CCCC(COc3cccc(F)c3)C2)n1 (stereo unspecified) | 24.1%
61 | CN(C)CCN1CCO[C@H]2CCN(C(=O)c3cccs3)CC[C@@H]21 | 15.4%
62 | CC(=O)N1CC[C@H]2OCC[C@@]2(C(=O)NCc2ccco2)C1 | 13.2%
63 | Cc1ccccc1-c1noc(CN2CCc3cncnc3C2)n1 | -42.2%
64 | COc1cccc(N2CCN(Cc3cccc(CCN)c3)CC2=O)c1 | 60.7%
65 | COCCN1CCO[C@@H]2CN(Cc3sccc3C)C[C@@H]2C1 | 0.84%
66 | Cc1cc(=O)n(C)cc1NC(=O)NCc1cccc(F)c1 | 107%
67 | Cc1ccc(Cl)cc1NC(=O)Cn1cc(C(=O)O)ccc1=O | 6.67%
68 | Cc1cc2nc(SCC(=O)N3CCCC3)n(C)c(=O)c2[nH]1 | 5.26%
69 | Cc1noc(CN2C[C@H]3CC[C@@H]2CN(C2Cc4ccccc4C2)C3)n1 | 20.4%
70 | O=C(NC1CCCC1)C1Cc2nc(-c3ccsc3)sc2N1CC1CC1 (stereo unspecified) | 23.6%
71 | CC(C)c1ncc2c(n1)CN(Cc1nnc(Cc3ccccc3)o1)CC2 | 33%
